In all, about 360,000 compounds went through this assay and about 2,700 (0.75%) were called active. The sample as a whole holds a higher share of actives than the screen did. A number with no mark means an inactive call. No stated cut-off is given here; in the data, active means inhibition above about 4.5%; inactive means the rest.
test system: Methionine sulfoxide reductase A (Bos taurus); experiment: inhibition of methionine sulfoxide reductase A – biochemical, absorbance, bovine, HTS, primary screen (AID 651718); conditions: purified bovine MsrA, absorbance read-out; at 15.5 µM; stronger effect = higher value;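 further: 0% = vehicle wells with enzyme and 100% = reference inhibitor wells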

Row | SMILES | inhibition
1 | CCOC(=O)c1cc(C)nc(S(C)(=O)=O)c1C#N | 1.83%
2 | CCC(Cc1ccccc1)NS(=O)(=O)c1ccc2c(c1)NC(=O)CS2 (configuration not stated) | -0.21%
3 | COC(=O)c1cc2c(c3c4ccccc4n(S(=O)(=O)c4cccc(C)c4)c13)C(=O)N(Cc1ccccc1)C2 | 0.16%
4 | O=C(COc1cc(Cl)c(Cl)cc1Cl)NCCc1ccccn1 | -0.1%
5 | COC(=O)C1=C(C)N(Cc2ccccc2C(F)(F)F)C(=NCc2ccc(OC)cc2)NC1c1cccc(C(F)(F)F)c1 (configuration not stated) | -3.43%
6 | CCN(CC)Cc1c(C(=O)OC)nnn1-c1nonc1N | 0.6%
7 | Cn1ccs/c1=N\S(=O)(=O)c1ccc(C(C)(C)C)cc1 | -0.4%
8 | CCCCNC(=O)C(C)N(CCN(C)C)C(=O)CCCCCN1C(=O)NC(c2ccc(Cl)cc2)C(C(=O)OCc2ccccc2)=C1C (configuration not stated) | 1.77%
9 | O=C(Nc1ccc(C(=O)O)cc1)/C(=C\c1ccccc1)NC(=O)c1ccc(Br)cc1 | -0.28%
10 | CCCOC(=O)c1cc2ccccc2oc1=O | 13% (active)
11 | Cc1ccccc1-n1c(C)cc(/C=N/NC(=O)c2ccc(CN3CCOCC3)cc2)c1C | 1.71%
12 | Cc1ccc2nc(SCc3nnc(-c4ccccc4[N+](=O)[O-])o3)c(C#N)cc2c1 | -0.69%
13 | NC(=O)C1(Nc2ccc([N+](=O)[O-])cc2)CCCC1 | 1.4%
14 | C/C(=N\Nc1ccc(S(N)(=O)=O)cc1[N+](=O)[O-])c1cccs1 | 4.74% (active)
15 | O=C(Cc1ccccc1)Nc1cccc(C(=O)N/N=C/c2ccco2)c1 | 2.33%
16 | Clc1cc(-c2ccc(/C=N/n3cnnc3)o2)ccc1Br | 0.91%
17 | CCc1nnc(NC(=O)[C@@H](NC(=O)c2cccc(C)c2)C(C)C)s1 | 0.82%
18 | Cc1ccc(OCCCC(=O)Nc2ccc(S(=O)(=O)Nc3cc(C)nc(C)n3)cc2)cc1 | 0.56%
19 | COc1cccc(CNC(=O)[C@H]2CCCN2C(=O)[C@H]2CCCN2C(=O)c2ccc(F)cc2)c1 | -0.32%
20 | COc1ccccc1Oc1ccc(N/C=C2/CCCC2=O)cc1 | 1.18%
21 | COc1ccc(NC(=O)NNC(=O)COc2cc(C)c(Cl)c(C)c2)c(OC)c1 | -0.36%
22 | O=C(Nc1cccc(F)c1)c1coc(=O)c(Br)c1 | 5.37% (active)

Row | SMILES | inhibition
23 | Cc1c(C(=O)OC(C)C)sc(NC(=O)c2cccnc2)c1C#N | 0.08%
24 | COc1ccc(-c2ccc3c(n2)CCCN3S(=O)(=O)c2ccc(C)cc2)cc1 | 1.35%
25 | OC(c1ccccc1)(c1ccccc1)C1CCN(CCCOc2ccc(-c3ccsc3)cc2)CC1 | 0.25%
26 | CC(=O)C(C)n1cnc2scc(-c3ccc(C)cc3)c2c1=O (configuration not stated) | 0.23%
27 | Cc1ccc(N2CCN(C3=NC(=O)/C(=C\c4cccs4)S3)CC2)cc1 | 5.14% (active)
28 | CSc1ccc(Oc2cccc3c2S(=O)(=O)N([C@H](C)c2ccccc2)C[C@@H](COCc2ccccc2)O3)cc1C | 0.09%
29 | COc1cc(C2C(C(=O)c3sc(C)nc3C)=C(O)C(=O)N2CCN(C)C)cc(OC)c1OC (configuration not stated) | 18.4% (active)
30 | C=CCN1C(=O)N(Cc2ccccc2)c2ccccc2S1(=O)=O | 3.26%
31 | C=CC1=CCN(S(=O)(=O)C(C)(C)C)[C@@H]1CCO | -1.1%
32 | Clc1cccc2c1C1CC2CCN1Cc1ccccc1 (configuration not stated) | -1.2%
33 | CCOc1ccc2[nH]c(C(=O)N/N=C/c3cccc(OC)c3OC)cc2c1 | 5.19% (active)
34 | O=C(NCC(c1ccco1)N1CCc2ccccc21)c1cccc(F)c1 (configuration not stated) | -0.1%
35 | CCc1nnc(NS(=O)(=O)c2ccc(NC(=O)c3cccc(OC(F)(F)C(F)F)c3)cc2)s1 | -0.35%
36 | CC1(C(=O)NS(=O)(=O)c2cccc(OC(F)F)c2)CCN1C(=O)C1CC1 (configuration not stated) | 0.29%
37 | COc1ccc(CC(=O)c2ccc(O)cc2O)cc1OC | 5.45% (active)
38 | O=C(CNC(=O)C(c1ccccc1)c1ccccc1)N/N=C\c1ccc2c(c1)OCO2 | 1.12%
39 | NC(=O)c1ccc(Nc2ccc3c(c2)CCC3)c([N+](=O)[O-])c1 | 13.9% (active)
40 | O=[N+]([O-])c1ccccc1/C=N/n1c(COc2ccccc2)n[nH]c1=S | 0.65%
41 | Cc1ccccc1N/N=C/c1ccc(N2CCOCC2)cc1 | 1.63%
42 | CCN(CC)CCn1c(N)c(S(=O)(=O)c2ccccc2)c2nc3ccccc3nc21 | 0.85%
43 | CCC1SC2=NCCN2C1(O)c1ccc(Cl)cc1 (configuration not stated) | -0.53%
44 | O=C(NNC(=S)NC(=O)c1cn(-c2ccccc2)nc1-c1ccccc1)c1ccncc1 | 2.54%

Row | SMILES | inhibition
45 | COc1ccc(S(=O)(=O)N2CCCCCC2)cc1NC(=O)Cc1ccc(OC)c(OC)c1 | -0.53%
46 | CC(=NNC(=O)c1ccncc1)c1ccc(Cl)c(Cl)c1 | -0.76%
47 | CC(=O)Nc1ccc(/C=N/NC(=O)c2cccs2)cc1 | 5.38% (active)
48 | Cc1cc(C(=O)N/N=C/c2ccc(O)c([N+](=O)[O-])c2)c(C)n1-c1ccc(F)cc1 | 4.88% (active)
49 | CC1CC(c2ccccc2)n2nc(NC(=O)c3cccs3)nc2N1 (configuration not stated) | -0.81%
50 | COC(=O)C1=C(C)NC(=S)NC1c1ccc(OC)cc1 (configuration not stated) | 0.87%
51 | COC(=O)N1Cc2ccnnc2CC1c1ccccc1Br (configuration not stated) | -0.9%
52 | O=C(COC(=O)CCC(=O)c1cccs1)NCc1ccco1 | -1.07%
53 | NC(=O)CSc1nnc(NC(=O)c2ccc(Br)o2)s1 | 4.64% (active)
54 | Nc1ccn([C@@H]2O[C@H](C(=O)N[C@H]3CCCCNC3=O)[C@@H](O)[C@H]2O)c(=O)n1 | -0.17%
55 | CSc1nc2c(c(=O)[nH]1)C(c1cccc(Cl)c1Cl)CC(=O)N2 (configuration not stated) | -1.13%
56 | O=Cc1cn(-c2ccccc2)nc1-c1ccccn1 | 9.1% (active)
57 | O=C(N[C@H](C(=O)N1CCC[C@H]1C(=O)NCCc1ccccc1Cl)c1ccccc1)c1ccccc1 | -1.55%
58 | CCCCc1cc(=O)oc2cc(C)cc(OCc3nn[nH]n3)c12 | 2.46%
59 | COc1ccc(S(=O)(=O)c2c[nH]c(=S)[nH]c2=O)cc1Cl | 5.55% (active)
60 | COc1ccc(/C=C2\N=C3CCCN3C2=O)cc1 | 4.73% (active)
61 | CCc1ccc2c(c1)NC(=O)C2(C)Cc1ccc(OC(F)(F)F)cc1 (configuration not stated) | 1.57%
62 | CC(Oc1ccccc1[N+](=O)[O-])C(=O)N/N=C/c1ccoc1 (configuration not stated) | 1.1%
63 | CN1CCN(CC(=O)C23CC4CC(CC(C4)C2)C3)CC1 | -0.74%
64 | CCOc1ccc(/C=C(/C#N)c2nnc(N3CCOCC3)n2-c2ccccc2)cc1OC | 6.28% (active)
65 | C[C@H](CO)N1C[C@H](C)[C@@H](CN(C)C(=O)Nc2ccccc2F)OCc2cn(nn2)CCCC1=O | -1.47%
66 | O=C(N/N=C/c1cccc(OC(=O)c2ccc([N+](=O)[O-])cc2)c1)c1cccnc1 | -0.13%

Row | SMILES | inhibition
67 | COc1ccc(/C=C/C(=O)NC(=S)N2CCCC(C(N)=O)C2)cc1 (configuration not stated) | 5.75% (active)
68 | Cc1c(-c2ccccc2)cn2c1-c1ccc(C)n1CC2 | 2.59%
69 | CCOc1cc(-c2noc(CCC(=O)N3CCOCC3)n2)ccc1OC | -1.14%
70 | COc1cc(/C=C/C(=O)OCC(=O)N2CCOCC2)ccc1OCC#N | 2.74%
71 | Nc1ncnc2c1ncn2C1OC(CO)CC1O (configuration not stated) | 1.51%
72 | COc1ccccc1CCn1cnc(-c2ccccc2)c1C(C)C | 0%
73 | CN1CCNC(=O)C1CC(=O)NCCC1=CCCCC1 (configuration not stated) | 2.03%
74 | Cc1nc(NC(=O)C(C)(C)C)sc1[N+](=O)[O-] | 0.16%
75 | COc1ccccc1Cc1c(-c2ccc(F)cc2)nc2ccc(C)cn12 | -0.14%
76 | CCC(=O)c1ccc(OC(=O)/C=C/c2cc(OC)c(OC)c(OC)c2)cc1 | 1.16%
77 | CCCCCCCCN1C(=O)[C@@H](CC(=O)N2CCN(C(=O)OCC)CC2)C[C@@]2(C(=O)OC)C1=C[C@H](C1CCCC1)O[C@@H]2C | 0.48%
78 | CC(C)[C@@H](C)/C=C/[C@@H](C)[C@H]1CC[C@@H]2[C@]1(C)CCC1[C@]23C=C[C@]2(C[C@@H](O)CC[C@]12C)N(c1ccc([N+](=O)[O-])cn1)O3 (some centres not stated) | -1.75%
79 | O=C(O)c1ccccc1NC(=S)NC(NC(=O)c1ccccc1[N+](=O)[O-])C(Cl)(Cl)Cl (configuration not stated) | 0.38%
80 | CN1/C(=C\C=C2\N=C(c3ccc(F)cc3)OC2=O)C(C)(C)c2ccccc21 | 0.34%
81 | NS(=O)(=O)c1ccc2nc(NC(=O)CS(=O)(=O)c3ccc(F)cc3)sc2c1 | 0.94%
82 | COC(=O)C1=C(C)N(Cc2cccc(C(F)(F)F)c2)C(=NCc2cccc(C(F)(F)F)c2)NC1c1ccccc1C(F)(F)F (configuration not stated) | -1.33%
83 | N/C(=N\OS(=O)(=O)c1cccc([N+](=O)[O-])c1)c1ccncc1 | -0.51%
84 | O=C(NCc1ccccc1)[C@@H]1CCCN1C(=O)[C@H]1CCCN1C(=O)c1cccc(Cl)c1 | -0.24%
85 | O=C(Cc1ccccn1)c1ccc(O)cc1O | 4.91% (active)
86 | Fc1ccccc1/C=N/Nc1cc(N2CCCCC2)ncn1 | 1.96%
87 | COC(=O)[C@]12C[C@H](CC(=O)NCc3ccc(C)o3)C(=O)N(CCC3=CCCCC3)C1=C[C@H](C(C)(C)C)O[C@@H]2C | -0.16%
